Experimental data: PubChem BioAssay (Tox21)
Where “and” joins values, the source holds several entries; their conditions need not be identical. Identical values can stand only once. Inconclusive results are not listed. A call without a number means that no potency is given here. A structure can be active in one record and inactive in another. Calls of active or inactive are those of the source. Unless noted, the call rests on the fitted dose curve; in most records, active means well fitted curve in the direction sought with a large enough effect in the repeat runs; inconclusive means weak or mixed curves; inactive means no such curve, though single readings can be large; an effect the other way counts as inactive or inconclusive.

Assays:
[1] = qHTS assay to identify small molecule antagonists of the glucocorticoid receptor (GR) signaling pathway - cell viability counter screen (AID 720693); further: nearly all actives have a fitted effect of over 55% in size; further: potency means the concentration at half of the fitted maximal effect
[2] = qHTS assay for identifying genotoxic compounds that show differential cytotoxicity against isogenic chicken DT40 cell lines with known DNA damage response pathways - wild type cell line (AID 743012); further: nearly all actives have a fitted effect of over 60% in size; further: potency means the concentration at half of the fitted maximal effect
In short: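 Quantitative HTS on parental DT40 cells: 40 h compound treatment at 37 C/5% CO2, with viability then determined by CellTiter-Glo luminescence. Values serve as the DNA repair-proficient reference for differential cytotoxicity.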

[3] = qHTS assay for identifying genotoxic compounds that show differential cytotoxicity against isogenic chicken DT40 cell lines with known DNA damage response pathways - Rev3 mutant cell line (AID 743014); further: nearly all actives have a fitted effect of over 55% in size; further: potency means the concentration at half of the fitted maximal effect
[4] = qHTS assay for identifying genotoxic compounds that show differential cytotoxicity against isogenic chicken DT40 cell lines with known DNA damage response pathways - Rad54/Ku70 mutant cell line (AID 743015); further: nearly all actives have a fitted effect of over 60% in size; further: potency means the concentration at half of the fitted maximal effect
[5] = qHTS assay to identify small molecule antagonists of the androgen receptor (AR) signaling pathway - cell viability counter screen (AID 743033; further: nearly all actives have a fitted effect of over 45% in size)
[6] = molecular target: Androgen receptor (Homo sapiens) (UniProt P10275); experiment: qHTS assay to identify small molecule antagonists of the androgen receptor (AR) signaling pathway (AID 743035; active means well fitted inhibition curve with a large enough effect in the signal ratio in the repeat runs, not every such curve was filed as active; the % refers to the signal ratio)
Chain of Androgen receptor (Homo sapiens) (P10275 whole entry, looked up): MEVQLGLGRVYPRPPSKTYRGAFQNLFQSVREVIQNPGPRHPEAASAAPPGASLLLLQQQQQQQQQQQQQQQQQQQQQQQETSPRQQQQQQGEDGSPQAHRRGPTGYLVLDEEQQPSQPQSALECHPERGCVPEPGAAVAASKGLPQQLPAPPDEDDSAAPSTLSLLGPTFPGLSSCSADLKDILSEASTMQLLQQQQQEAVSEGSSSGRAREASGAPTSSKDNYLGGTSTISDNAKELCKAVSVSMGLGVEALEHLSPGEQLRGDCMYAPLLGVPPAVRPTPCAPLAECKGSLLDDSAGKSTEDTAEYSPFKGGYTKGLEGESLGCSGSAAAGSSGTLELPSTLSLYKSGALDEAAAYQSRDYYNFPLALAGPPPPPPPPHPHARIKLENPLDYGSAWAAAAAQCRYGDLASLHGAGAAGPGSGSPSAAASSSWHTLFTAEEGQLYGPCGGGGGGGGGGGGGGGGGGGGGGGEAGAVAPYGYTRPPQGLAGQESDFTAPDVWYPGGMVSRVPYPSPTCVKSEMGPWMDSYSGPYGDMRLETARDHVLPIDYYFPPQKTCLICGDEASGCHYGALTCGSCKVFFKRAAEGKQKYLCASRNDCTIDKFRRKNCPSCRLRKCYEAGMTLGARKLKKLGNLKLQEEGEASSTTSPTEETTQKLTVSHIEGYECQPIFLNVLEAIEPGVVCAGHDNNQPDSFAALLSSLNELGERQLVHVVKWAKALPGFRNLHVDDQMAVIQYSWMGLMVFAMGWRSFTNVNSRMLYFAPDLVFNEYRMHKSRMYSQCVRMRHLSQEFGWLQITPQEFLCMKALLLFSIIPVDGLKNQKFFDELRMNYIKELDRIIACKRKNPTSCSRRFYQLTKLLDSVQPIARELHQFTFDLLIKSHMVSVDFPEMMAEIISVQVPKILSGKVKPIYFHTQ
In short: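 Cell line: GeneBLAzer AR-UAS-bla GripTite (HEK293). Stimulus: R1881 added after compound. Exposure: 16 h, 37C, 5% CO2. Readout: LiveBLAzer B/G FRET fluorescence after 2 h at room temperature.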

[7] = molecular target: Androgen receptor (Homo sapiens) (UniProt P10275); experiment: qHTS assay to identify small molecule agonists of the androgen receptor (AR) signaling pathway (AID 743036; active means well fitted activation curve with a large enough effect in the signal ratio in the repeat runs, with a control signal flat, not every such curve was filed as active; the % refers to the signal ratio)
In short: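 Fluorescence from a beta-lactamase FRET substrate served as read-out in AR-UAS-bla GripTite HEK293 cells. Cells were treated with DMSO-dissolved compounds for 16 h at 37C, then with LiveBLAzer B/G substrate for 2 h at room temperature.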

[8] = molecular target: Androgen receptor (Homo sapiens) (UniProt P10275); experiment: qHTS assay to identify small molecule agonists of the androgen receptor (AR) signaling pathway using the MDA cell line (AID 743040; further: nearly all actives have a fitted effect of over 20% in size)
In short: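 Human breast carcinoma MDA-kb2 reporter cells (MMTV-luc, AR/GR elements) were treated for 16 h at 37C in 0% CO2 following a 5 h settling period. Signal was quantified by ONE-Glo luminescence.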

[9] = qHTS assay to identify small molecule antagonists of the androgen receptor (AR) signaling pathway using the MDA cell line - cell viability counter screen (AID 743041; further: nearly all actives have a fitted effect of over 45% in size; further: potency means the concentration at half of the fitted maximal effect)
In short: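 Same-well cytotoxicity was assessed by CellTiter-Fluor in MDA-kb2 AR-luc cells after 16 h of compound treatment under R1881 agonism.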

[10] = molecular target: Androgen receptor (Homo sapiens) (UniProt P10275); experiment: qHTS assay to identify small molecule antagonists of the androgen receptor (AR) signaling pathway using the MDA cell line (AID 743042; further: nearly all actives have a fitted effect of over 55% in size)
In short: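 MDA-kb2 breast carcinoma cells carrying MMTV-luciferase (AR/GR responsive) were co-treated with compounds and the agonist R1881 for 16 h at 37C. Inhibition read as ONE-Glo luminescence; CellTiter-Fluor fluorescence measured in parallel for cytotoxicity.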

[11] = test system: thyroid hormone receptor (rat, GH3 cells); experiment: qHTS assay to identify small molecule agonists of the thyroid receptor (TR) signaling pathway (AID 743066; calls by dose curve)
[12] = qHTS assay to identify small molecule antagonists of the estrogen receptor alpha (ER-alpha) signaling pathway - cell viability counter screen (AID 743074; calls by dose curve;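 further: HEK293 cells carrying ER-alpha-UAS-bla reporter stimulated with 17beta-estradiol; nearly all actives have a fitted effect of over 45% in size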)
[13] = qHTS assay to identify small molecule antagonists of the estrogen receptor alpha (ER-alpha) signaling pathway using the BG1 cell line - cell viability counter screen (AID 743081);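 further: compound given together with 17beta-estradiol as the ER stimulus; nearly all actives have a fitted effect of over 45% in size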; further: potency means the concentration at half of the fitted maximal effect
[14] = molecular target: Aromatase (Homo sapiens) (UniProt P11511); experiment: qHTS assay to identify aromatase inhibitors (AID 743083); further: nearly all actives have a fitted effect of over 55% in size; further: potency means the concentration at half of the fitted maximal effect
Chain of Aromatase (Homo sapiens) (P11511 whole entry, looked up): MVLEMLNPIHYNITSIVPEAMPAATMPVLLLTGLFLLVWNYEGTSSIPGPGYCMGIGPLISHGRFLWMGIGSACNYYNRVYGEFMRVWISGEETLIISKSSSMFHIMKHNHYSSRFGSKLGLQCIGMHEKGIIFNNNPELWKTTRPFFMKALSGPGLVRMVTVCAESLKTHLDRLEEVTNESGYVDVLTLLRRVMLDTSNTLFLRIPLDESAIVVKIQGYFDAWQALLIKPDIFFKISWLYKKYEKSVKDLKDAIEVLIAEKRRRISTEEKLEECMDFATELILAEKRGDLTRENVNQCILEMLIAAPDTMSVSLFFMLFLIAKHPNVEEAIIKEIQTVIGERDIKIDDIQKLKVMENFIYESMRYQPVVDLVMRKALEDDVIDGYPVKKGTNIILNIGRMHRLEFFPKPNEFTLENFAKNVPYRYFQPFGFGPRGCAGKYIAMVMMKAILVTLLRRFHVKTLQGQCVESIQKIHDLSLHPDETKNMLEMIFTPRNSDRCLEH

[15] = qHTS assay to identify small molecule antagonists of the thyroid receptor (TR) signaling pathway - cell viability counter screen (AID 743064); further: nearly all actives have a fitted effect of over 50% in size; further: potency means the concentration at half of the fitted maximal effect
In short: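 Fluorescence from CellTiter-Fluor, added after 23.5 h exposure at 37 °C, reported viability of GH3.TRE-Luc cells co-treated with compound and 1 nM T3. Measured in the same wells as the luciferase TR readout.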

[16] = qHTS assay to identify small molecule antagonists of the thyroid receptor (TR) signaling pathway (AID 743065)
In short: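 GH3.TRE-Luc rat pituitary cells (two TREs driving luciferase) were dosed with compound, then stimulated with 1 nM T3 (final) for 23.5 h at 37 C. ONE-Glo luminescence was the read-out, with CellTiter-Fluor fluorescence as the cytotoxicity counter-screen.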

[17] = molecular target: Estrogen receptor (Homo sapiens) (UniProt P03372); experiment: qHTS assay to identify small molecule antagonists of the estrogen receptor alpha (ER-alpha) signaling pathway (AID 743069; active means well fitted curve in the direction sought with a large enough effect in the signal ratio in the repeat runs, not every such curve was filed as active; the % refers to the signal ratio)
Chain of Estrogen receptor (Homo sapiens) (P03372 whole entry, looked up): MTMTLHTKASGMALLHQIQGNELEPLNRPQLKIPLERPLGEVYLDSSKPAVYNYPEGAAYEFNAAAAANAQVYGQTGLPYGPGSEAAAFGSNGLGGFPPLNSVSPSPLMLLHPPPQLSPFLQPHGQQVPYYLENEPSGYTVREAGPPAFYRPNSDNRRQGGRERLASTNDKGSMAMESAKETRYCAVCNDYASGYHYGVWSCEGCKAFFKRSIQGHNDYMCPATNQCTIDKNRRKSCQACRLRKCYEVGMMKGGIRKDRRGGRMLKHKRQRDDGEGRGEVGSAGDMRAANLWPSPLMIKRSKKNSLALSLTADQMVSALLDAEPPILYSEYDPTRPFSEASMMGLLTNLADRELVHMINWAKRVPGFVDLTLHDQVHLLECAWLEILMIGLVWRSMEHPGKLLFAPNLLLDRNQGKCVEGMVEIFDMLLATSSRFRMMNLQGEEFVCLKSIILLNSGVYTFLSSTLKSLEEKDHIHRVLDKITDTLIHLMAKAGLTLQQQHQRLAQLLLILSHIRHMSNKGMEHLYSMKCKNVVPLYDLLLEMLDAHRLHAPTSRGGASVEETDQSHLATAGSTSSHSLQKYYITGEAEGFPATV
In short: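 Reporter cells (ER-alpha-bla, HEK293 background) are conditioned overnight in stripped-serum medium (2% charcoal-stripped FBS). Compound and 17beta-estradiol exposure runs 18 hr at 37C, 5% CO2.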

[18] = molecular target: Estrogen receptor (Homo sapiens) (UniProt P03372); experiment: qHTS assay to identify small molecule agonists of the estrogen receptor alpha (ER-alpha) signaling pathway (AID 743075; calls by dose curve;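 further: HEK293 GripTite cells with ER-alpha and UAS-driven beta-lactamase reporter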)
[19] = molecular target: Estrogen receptor (Homo sapiens) (UniProt P03372); experiment: qHTS assay to identify small molecule agonists of the estrogen receptor alpha (ER-alpha) signaling pathway using the BG1 cell line (AID 743079); further: nearly all actives have a fitted effect of over 20% in size; further: potency means the concentration at half of the fitted maximal effect
[20] = qHTS assay to identify small molecule antagonists of the estrogen receptor alpha (ER-alpha) signaling pathway using the BG1 cell line (AID 743080; calls by dose curve;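 further: BG1 cells stimulated with 17beta-estradiol alongside compound; nearly all actives have a fitted effect of over 25% in size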; further: potency means the concentration at half of the fitted maximal effect)
In short: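 After 5 days in phenol-red-free 10% charcoal-stripped FBS medium, BG1-Luc-4E2 cells were seeded, left 24 h at 37 C, co-treated with compounds and 17beta-estradiol for 21.5 h, then assayed for viability and luciferase.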

| Structure (SMILES) | Potency [1] | Potency [2] | Potency [3] | Potency [4] | outcome [5] | Potency [6] | outcome [7] | Potency [8] | Potency [9] | Potency [10] | outcome [11] | outcome [12] | Potency [13] | Potency [14] | Potency [15] | Potency [16] | Potency [17] | Potency [18] | Potency [19] | Potency [20] |
| --- | --- | --- | --- | --- | --- | --- | --- | --- | --- | --- | --- | --- | --- | --- | --- | --- | --- | --- | --- | --- |
| C[C@]12CC[C@@H]3c4ccc(O)cc4C[C@@H](CCCCCCCCCS(=O)CCCC(F)(F)C(F)(F)F)[C@H]3[C@@H]1CC[C@@H]2O (some centres undefined) | inactive | 8.41 µM (active) | 11.9 µM (active) and inactive | 6.68 µM (active) | inactive | inactive | inactive | inactive | inactive | inactive | inactive | inactive | inactive | 59.6 nM (active) and 15.3 nM (active) |  |  |  |  |  |  |
| COc1ccccc1O | inactive | inactive | inactive | inactive | inactive |  |  |  | inactive |  | inactive | inactive | inactive | inactive | inactive | inactive | inactive | inactive | inactive | inactive |
| COCC(C)N (centres undefined) | inactive | inactive | inactive | inactive | inactive | inactive | inactive | inactive | inactive | inactive | inactive | inactive | inactive | inactive | inactive | inactive | inactive | inactive | inactive | inactive |
| C[C@]12C[C@H](O)[C@H]3[C@@H](CCC4=CC(=O)CC[C@@]43C)[C@@H]1CC[C@@H]2C(=O)CO | inactive | inactive | inactive | 48.6 µM (active) | inactive |  |  |  | inactive |  | inactive | inactive | inactive | inactive | inactive |  | inactive | inactive | inactive | inactive |
| CO[C@H]1C=CO[C@@]2(C)Oc3c(C)c(O)c4c(O)c(c(/C=N/N5CCN(C)CC5)c(O)c4c3C2=O)NC(=O)/C(C)=C\C=C[C@H](C)[C@H](O)[C@@H](C)[C@@H](O)[C@@H](C)[C@H](OC(C)=O)[C@@H]1C | inactive | 21.1 µM (active) and 31 µM (active) | 29.8 µM (active) and 24.6 µM (active) | 26.6 µM (active) and 15.5 µM (active) | inactive |  |  |  | 26.6 µM (active) |  | inactive | inactive | 23.7 µM (active) and 34.8 µM (active) | inactive | 26.6 µM (active) and 34.8 µM (active) | inactive |  |  |  |  |
| O=C(O)CCCCC1CCSS1 (centres undefined) | inactive | inactive | inactive | inactive | inactive |  |  |  | inactive |  | inactive | inactive | inactive | inactive | inactive |  | inactive | inactive | inactive | inactive |
| OCCCc1ccccc1 | inactive | inactive | inactive | inactive | inactive |  |  |  | inactive |  | inactive | inactive | inactive | inactive | inactive |  | inactive | inactive | inactive | inactive |
| O=C1CCCCCN1 | inactive | inactive | inactive | inactive | inactive |  |  |  | inactive |  | inactive | inactive | inactive | inactive | inactive | inactive |  |  |  |  |
| CC(=O)/C=C/C1=C(C)CCCC1(C)C | inactive | inactive | inactive | inactive | inactive |  |  |  | inactive |  | inactive | inactive | inactive | inactive | inactive |  | inactive | inactive | inactive | inactive |
| N[C@@H](Cc1c[nH]c2ccc(O)cc12)C(=O)O | inactive | inactive | inactive | inactive | inactive |  |  |  | inactive |  | inactive | inactive | inactive | inactive | inactive | inactive | inactive | inactive | inactive | inactive |
| NC(=O)N/N=C/c1ccc([N+](=O)[O-])o1 | inactive | inactive and 30.6 µM (active) | inactive and 43.3 µM (active) | 29.8 µM (active) and inactive and 38.6 µM (active) | inactive |  |  |  | inactive |  | inactive | inactive | inactive and 54.5 µM (active) | inactive and 62.9 µM (active) | inactive |  | inactive | inactive | inactive | inactive |
| CC(C)Cc1ccc(C(C)C(=O)O)cc1 (centres undefined) | inactive | inactive | inactive | inactive | inactive |  |  |  | inactive |  | inactive | inactive | inactive | inactive | inactive |  | inactive | inactive | inactive and 68.6 µM (active) | inactive |
| NC(=O)c1ccc([N+](=O)[O-])cc1Cl | inactive | inactive | inactive | inactive | inactive |  |  |  | inactive |  | inactive | inactive | inactive | inactive | inactive | inactive |  |  |  |  |
| CCCCC/C(C=O)=C\c1ccccc1 | inactive | inactive | inactive | inactive | inactive |  |  |  | inactive |  | inactive | inactive | inactive | inactive | inactive and 61.2 µM (active) | inactive |  |  |  |  |
| CC(C)(C)CC(C)(C)c1ccc(O)c(-n2nc3ccccc3n2)c1 | 49.7 µM (active) | inactive | inactive | inactive | inactive |  |  |  | inactive |  | inactive | inactive | inactive | inactive | 26.6 µM (active) and 30.6 µM (active) |  | inactive | inactive | inactive | inactive and 61.1 µM (active) |
